Consider 17 molecules from PubChem BioAssay (NCI).

The panel holds about 79,000 compounds, 15% with a hit somewhere; the sample as a whole holds those more often. Values without a mark were called inactive. Rule as the data show it: active = growth inhibition above about 70%; inactive = the rest.

This assay is described as follows: NCI Yeast Anticancer Drug Screen. Data for the sgs1 strain (AID 173).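 Also: 0% = growth of vehicle-only control cultures.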 The conditions noted are these: S. cerevisiae sgs1 mutant, at 1.2 µM, active compounds read high. Put shortly: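 Vehicle-treated cultures served as reference for growth inhibition of a yeast strain altered in DNA damage repair or cell cycle control after compound exposure.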
On to `CS(=O)(=O)SCc1ccc([N+](=O)[O-])cc1`, for which the growth inhibition is -3%.

Consider `Cc1csc(=S)n1OC(=O)NC1CCCCC1`, for which the growth inhibition is -42%.

`CCOc1ccc(NC(=O)C2=C(C)NC(C)=C(C(=O)Nc3ccc(OCC)cc3)C2c2cccc([N+](=O)[O-])c2)cc1`: the growth inhibition was -2%.

Take `CC(C)(C)N=C(NO)c1ccccc1`: the growth inhibition was 1%.

Turning to `CCCCC/C(=C(\C#N)C(=O)OCC)c1ccccc1`, the growth inhibition was -1%.

Take `O=C(NCCCl)Sc1ccc(Cl)cc1`: the growth inhibition was 0%.

For `O=C1Nc2ccc(Br)cc2C1=Nc1ccc2c(c1)OCO2`, the growth inhibition is -31%.

`CCC(C)OC(=O)Nc1ccc(C)c(NC(=O)OC(C)CC)c1` (configuration not stated): the growth inhibition was -5%.

On to `O=C(O)c1cc2ccc(Cl)cc2c(O)c1C1=CCCCC1`, for which the growth inhibition is 23%.

Consider `CN(C)Cc1cc(N=Nc2ccc(Cl)cc2)ccc1OC(=O)c1ccccc1`, for which the growth inhibition is 0%.

Turning to `CN1CCN(C(=O)/C=C/C(=O)c2ccccc2)CC1`, the growth inhibition was 5%.

`CCCC/C=C/C(C)(C(=O)OCC)C(=O)OCC`: the growth inhibition was -3%.

For `Cc1nc(-c2cc3cc([N+](=O)[O-])ccc3oc2=O)cs1`, the growth inhibition was 5%.

As to `Cc1nc2ccccc2nc1NNc1ccccc1`, the growth inhibition was 1%.

With `CN(C)[C@@H]1C(=O)C(C(N)=O)=C(O)[C@@]2(O)C(=O)C3=C(O)c4c(O)cccc4C[C@H]3C[C@@H]12`, the growth inhibition was -7%.

Turning to `COc1ccc(NC(=O)CC2SC(=Nc3ccccc3C)NC2=O)c([N+](=O)[O-])c1` (configuration not stated), the growth inhibition was -2%.

Take `COc1cc(O)c2c(c1O)C(=O)c1cc(C)ncc1C2=O`: the growth inhibition was 12%.
